Legend:
Experiment in all cases: log2 ratio of Biotin-Ahx-Ub-VS probe labelling (fragment/DMSO); higher = less target engagement (more negative = stronger competition), active = hit call of the paper (q ≤ 0.05, log2 ratio ≤ -1)
Details in all cases: compound concentration: 200 uM; treatment time: 3 h
USP42 = biological target: T1, USP42 (UniProt Q9H9J4)
T1 sequence (whole entry): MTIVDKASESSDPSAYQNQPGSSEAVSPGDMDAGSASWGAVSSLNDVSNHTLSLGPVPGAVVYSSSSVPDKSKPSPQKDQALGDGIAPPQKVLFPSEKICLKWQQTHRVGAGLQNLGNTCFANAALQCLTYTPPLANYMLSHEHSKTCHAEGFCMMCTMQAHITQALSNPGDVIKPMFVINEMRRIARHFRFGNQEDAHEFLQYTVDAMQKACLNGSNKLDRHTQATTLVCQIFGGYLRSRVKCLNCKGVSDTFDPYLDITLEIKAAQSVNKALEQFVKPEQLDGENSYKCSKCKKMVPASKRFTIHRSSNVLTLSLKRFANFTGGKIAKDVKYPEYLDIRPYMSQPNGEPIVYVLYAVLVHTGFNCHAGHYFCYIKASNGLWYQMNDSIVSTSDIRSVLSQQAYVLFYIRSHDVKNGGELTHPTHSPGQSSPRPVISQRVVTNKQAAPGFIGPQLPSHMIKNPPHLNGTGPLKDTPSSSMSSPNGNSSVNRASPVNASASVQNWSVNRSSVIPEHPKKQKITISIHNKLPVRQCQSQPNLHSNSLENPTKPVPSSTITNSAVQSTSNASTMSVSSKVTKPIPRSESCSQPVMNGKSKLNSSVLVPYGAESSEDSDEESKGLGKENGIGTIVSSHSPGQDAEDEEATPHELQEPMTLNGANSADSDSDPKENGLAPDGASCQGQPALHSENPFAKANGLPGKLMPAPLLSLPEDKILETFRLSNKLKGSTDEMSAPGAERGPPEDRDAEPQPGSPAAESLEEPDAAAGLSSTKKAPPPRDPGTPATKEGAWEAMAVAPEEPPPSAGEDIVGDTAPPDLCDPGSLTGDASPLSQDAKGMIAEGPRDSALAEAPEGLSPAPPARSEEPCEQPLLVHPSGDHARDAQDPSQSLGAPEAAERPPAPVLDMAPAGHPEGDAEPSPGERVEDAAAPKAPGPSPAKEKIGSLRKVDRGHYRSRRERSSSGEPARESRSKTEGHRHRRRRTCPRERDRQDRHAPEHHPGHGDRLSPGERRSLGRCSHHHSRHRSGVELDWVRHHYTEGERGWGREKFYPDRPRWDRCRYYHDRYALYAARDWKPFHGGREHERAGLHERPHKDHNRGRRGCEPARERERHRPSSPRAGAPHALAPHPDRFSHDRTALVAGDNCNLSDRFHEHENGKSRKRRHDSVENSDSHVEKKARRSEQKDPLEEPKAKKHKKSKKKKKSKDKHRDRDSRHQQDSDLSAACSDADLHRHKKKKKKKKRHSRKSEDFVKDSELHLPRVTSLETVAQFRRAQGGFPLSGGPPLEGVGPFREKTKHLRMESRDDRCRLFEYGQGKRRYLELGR
In short: (§1)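 HEK293T lysate (495 µg per sample, in Tris/CHAPS/IGEPAL buffer with protease inhibitors) was treated in triplicate with fragment at 200 µM or with DMSO for 3 h. It was then treated with Biotin-Ahx-Ub-VS (0.5 µM final) for 1 h. Labelled DUBs were NeutrAvidin-enriched, digested with LysC and trypsin, and run by diaPASEF LC-MS/MS. Spectronaut label-free quantities were global-median-normalised. Values are average log2 ratios fragment/DMSO by unpaired t-test, using proteins with ≥2 unique peptides.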

USP46 = USP46 (UniProt P62068)
In short: as §1

USP47 = biological target: T2, USP47 (UniProt Q96K76)
T2 sequence (whole entry): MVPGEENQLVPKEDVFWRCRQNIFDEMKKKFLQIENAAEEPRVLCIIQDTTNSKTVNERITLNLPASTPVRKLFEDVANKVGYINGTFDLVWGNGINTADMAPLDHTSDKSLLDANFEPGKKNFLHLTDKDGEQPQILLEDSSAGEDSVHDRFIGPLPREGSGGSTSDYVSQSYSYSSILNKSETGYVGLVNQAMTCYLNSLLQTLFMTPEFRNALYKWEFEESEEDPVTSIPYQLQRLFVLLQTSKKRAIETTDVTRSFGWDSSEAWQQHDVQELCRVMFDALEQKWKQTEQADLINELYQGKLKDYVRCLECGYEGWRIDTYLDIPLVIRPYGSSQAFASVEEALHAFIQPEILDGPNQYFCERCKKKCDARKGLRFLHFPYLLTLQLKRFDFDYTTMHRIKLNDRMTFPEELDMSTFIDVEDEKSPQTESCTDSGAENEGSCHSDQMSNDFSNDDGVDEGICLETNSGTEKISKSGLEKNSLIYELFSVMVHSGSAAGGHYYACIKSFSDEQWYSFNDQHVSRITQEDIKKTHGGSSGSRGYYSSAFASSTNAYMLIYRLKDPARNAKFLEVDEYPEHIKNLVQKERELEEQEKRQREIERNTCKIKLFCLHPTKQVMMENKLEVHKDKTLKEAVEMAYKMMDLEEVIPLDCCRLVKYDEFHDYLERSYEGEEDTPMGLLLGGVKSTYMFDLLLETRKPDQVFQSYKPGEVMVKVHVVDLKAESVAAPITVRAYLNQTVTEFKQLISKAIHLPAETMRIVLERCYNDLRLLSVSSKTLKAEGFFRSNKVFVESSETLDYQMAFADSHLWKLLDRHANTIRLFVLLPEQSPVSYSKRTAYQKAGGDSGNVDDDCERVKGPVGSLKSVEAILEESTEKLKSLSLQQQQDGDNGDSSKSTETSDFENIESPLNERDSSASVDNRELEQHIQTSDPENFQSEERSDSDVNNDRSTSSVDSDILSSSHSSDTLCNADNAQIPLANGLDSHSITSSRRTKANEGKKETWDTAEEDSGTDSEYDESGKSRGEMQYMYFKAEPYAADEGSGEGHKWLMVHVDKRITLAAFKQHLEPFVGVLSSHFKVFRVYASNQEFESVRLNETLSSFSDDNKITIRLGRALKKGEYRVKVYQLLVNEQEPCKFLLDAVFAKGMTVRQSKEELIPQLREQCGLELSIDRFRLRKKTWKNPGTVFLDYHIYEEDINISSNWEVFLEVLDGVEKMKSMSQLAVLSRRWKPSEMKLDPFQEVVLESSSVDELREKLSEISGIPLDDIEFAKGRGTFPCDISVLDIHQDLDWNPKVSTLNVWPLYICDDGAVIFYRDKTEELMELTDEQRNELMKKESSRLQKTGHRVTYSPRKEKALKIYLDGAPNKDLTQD
In short: as §1

USP48 = biological target: T3, USP48 (UniProt Q86UV5)
T3 sequence (whole entry): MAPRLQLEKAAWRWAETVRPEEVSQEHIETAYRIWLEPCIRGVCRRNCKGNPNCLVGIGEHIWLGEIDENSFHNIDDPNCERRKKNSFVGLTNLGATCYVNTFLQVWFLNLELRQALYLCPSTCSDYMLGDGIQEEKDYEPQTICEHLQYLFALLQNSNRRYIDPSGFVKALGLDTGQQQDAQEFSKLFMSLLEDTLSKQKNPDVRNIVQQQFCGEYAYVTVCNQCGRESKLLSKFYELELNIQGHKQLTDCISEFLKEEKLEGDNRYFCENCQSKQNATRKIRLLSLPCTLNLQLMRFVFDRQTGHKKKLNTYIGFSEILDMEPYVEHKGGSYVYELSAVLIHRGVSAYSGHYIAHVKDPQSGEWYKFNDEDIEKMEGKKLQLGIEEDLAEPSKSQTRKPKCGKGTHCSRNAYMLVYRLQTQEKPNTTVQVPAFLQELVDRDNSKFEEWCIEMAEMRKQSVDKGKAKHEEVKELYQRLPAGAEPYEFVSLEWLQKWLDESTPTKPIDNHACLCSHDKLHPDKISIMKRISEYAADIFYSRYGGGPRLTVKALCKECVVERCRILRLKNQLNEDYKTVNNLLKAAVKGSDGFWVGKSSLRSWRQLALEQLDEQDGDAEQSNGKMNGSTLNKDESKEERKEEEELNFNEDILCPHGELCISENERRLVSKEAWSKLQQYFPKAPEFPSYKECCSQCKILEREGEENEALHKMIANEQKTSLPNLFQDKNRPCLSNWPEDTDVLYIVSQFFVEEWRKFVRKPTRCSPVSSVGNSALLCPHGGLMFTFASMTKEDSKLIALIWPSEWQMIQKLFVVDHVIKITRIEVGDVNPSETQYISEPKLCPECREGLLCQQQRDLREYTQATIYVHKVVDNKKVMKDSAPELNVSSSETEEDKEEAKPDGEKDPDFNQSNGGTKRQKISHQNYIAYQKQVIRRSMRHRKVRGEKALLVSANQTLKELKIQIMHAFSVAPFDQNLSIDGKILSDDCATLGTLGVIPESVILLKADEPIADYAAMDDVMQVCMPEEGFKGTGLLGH
In short: as §1

USP5 = biological target: T4, USP5 (UniProt P45974)
T4 sequence (whole entry): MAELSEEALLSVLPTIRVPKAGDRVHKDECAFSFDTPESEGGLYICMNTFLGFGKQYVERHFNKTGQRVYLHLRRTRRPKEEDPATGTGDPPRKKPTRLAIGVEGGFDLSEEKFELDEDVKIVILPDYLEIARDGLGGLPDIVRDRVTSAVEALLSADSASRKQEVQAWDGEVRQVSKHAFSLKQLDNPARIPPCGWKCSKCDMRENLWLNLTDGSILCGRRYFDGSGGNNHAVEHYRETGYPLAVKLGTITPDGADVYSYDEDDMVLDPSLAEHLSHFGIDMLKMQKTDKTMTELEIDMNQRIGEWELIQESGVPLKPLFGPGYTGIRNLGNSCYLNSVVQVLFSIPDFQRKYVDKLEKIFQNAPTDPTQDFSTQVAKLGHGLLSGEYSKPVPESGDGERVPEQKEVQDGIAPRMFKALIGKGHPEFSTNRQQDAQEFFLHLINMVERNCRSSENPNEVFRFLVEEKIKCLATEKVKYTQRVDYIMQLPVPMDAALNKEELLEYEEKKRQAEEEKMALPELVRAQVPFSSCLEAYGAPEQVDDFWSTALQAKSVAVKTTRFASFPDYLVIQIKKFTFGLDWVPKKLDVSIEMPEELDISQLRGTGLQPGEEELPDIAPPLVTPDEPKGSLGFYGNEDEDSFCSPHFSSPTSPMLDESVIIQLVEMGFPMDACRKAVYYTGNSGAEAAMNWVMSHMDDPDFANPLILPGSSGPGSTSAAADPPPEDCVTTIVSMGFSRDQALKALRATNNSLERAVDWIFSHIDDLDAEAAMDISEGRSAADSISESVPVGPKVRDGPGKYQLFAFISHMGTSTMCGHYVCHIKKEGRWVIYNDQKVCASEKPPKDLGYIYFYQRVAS
In short: as §1

USP54 = USP54 (UniProt Q70EL1)
In short: as §1

USP7 = USP7 (UniProt Q93009)
In short: as §1

USP8 = biological target: T5, USP8 (UniProt P40818)
T5 sequence (whole entry): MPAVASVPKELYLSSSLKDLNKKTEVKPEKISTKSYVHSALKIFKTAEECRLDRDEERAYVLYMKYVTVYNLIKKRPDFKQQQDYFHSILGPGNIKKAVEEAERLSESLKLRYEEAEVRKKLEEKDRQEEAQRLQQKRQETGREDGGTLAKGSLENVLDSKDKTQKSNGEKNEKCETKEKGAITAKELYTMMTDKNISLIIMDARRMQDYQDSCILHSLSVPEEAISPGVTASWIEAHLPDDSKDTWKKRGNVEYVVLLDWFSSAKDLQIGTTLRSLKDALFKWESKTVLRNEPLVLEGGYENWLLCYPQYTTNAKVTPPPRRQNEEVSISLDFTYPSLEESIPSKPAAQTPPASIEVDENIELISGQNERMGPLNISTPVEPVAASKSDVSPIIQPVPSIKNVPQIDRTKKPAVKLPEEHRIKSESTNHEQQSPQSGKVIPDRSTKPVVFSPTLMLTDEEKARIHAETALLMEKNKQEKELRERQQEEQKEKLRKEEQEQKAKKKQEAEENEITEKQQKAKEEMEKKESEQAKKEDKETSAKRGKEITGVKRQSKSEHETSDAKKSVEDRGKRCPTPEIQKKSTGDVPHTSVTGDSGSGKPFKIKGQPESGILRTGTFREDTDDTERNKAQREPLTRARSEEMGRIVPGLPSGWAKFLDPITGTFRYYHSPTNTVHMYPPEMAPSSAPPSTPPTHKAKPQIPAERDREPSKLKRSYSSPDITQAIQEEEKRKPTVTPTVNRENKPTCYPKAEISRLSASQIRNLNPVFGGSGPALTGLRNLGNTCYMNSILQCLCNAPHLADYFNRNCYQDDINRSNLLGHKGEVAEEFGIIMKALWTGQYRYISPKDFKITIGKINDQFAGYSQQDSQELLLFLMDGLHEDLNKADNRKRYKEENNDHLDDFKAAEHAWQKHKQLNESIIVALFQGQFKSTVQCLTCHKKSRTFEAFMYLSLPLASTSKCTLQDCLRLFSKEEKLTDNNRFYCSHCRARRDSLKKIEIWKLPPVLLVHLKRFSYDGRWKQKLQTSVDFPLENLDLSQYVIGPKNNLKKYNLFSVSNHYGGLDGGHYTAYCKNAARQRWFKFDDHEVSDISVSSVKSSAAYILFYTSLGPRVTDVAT
In short: as §1

Measured: log2 ratio of Biotin-Ahx-Ub-VS probe labelling

Chain of USP7 (Q93009 whole entry, looked up): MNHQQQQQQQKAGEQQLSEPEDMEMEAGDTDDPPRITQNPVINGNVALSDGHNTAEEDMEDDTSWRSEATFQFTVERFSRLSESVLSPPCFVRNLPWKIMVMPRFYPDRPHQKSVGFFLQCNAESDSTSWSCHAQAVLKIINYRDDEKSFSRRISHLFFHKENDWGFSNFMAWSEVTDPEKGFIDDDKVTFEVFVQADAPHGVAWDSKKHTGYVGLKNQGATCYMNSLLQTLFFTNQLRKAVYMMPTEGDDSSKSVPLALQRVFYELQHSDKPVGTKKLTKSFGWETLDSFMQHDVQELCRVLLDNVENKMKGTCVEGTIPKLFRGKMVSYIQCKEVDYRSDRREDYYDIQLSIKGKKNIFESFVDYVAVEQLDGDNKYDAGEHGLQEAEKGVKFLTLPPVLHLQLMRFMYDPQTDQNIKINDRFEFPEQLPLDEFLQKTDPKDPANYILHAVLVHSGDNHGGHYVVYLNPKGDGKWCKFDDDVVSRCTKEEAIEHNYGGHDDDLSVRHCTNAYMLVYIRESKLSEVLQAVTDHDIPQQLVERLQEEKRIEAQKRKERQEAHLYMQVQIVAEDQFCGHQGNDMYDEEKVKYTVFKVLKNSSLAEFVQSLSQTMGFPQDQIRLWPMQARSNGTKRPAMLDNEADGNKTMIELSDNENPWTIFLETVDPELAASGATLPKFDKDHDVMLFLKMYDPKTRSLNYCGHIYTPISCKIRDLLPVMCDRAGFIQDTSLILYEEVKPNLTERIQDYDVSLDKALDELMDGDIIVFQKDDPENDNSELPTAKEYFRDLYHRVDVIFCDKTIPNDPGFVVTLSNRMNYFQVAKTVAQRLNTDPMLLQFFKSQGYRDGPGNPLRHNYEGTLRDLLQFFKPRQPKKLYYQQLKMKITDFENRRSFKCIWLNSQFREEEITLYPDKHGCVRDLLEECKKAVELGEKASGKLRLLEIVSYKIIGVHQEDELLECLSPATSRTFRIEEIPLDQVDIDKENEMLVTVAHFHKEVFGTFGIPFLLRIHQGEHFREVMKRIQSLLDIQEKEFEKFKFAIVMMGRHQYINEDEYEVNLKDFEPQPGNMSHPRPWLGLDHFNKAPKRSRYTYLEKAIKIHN
Chain of USP46 (P62068 whole entry): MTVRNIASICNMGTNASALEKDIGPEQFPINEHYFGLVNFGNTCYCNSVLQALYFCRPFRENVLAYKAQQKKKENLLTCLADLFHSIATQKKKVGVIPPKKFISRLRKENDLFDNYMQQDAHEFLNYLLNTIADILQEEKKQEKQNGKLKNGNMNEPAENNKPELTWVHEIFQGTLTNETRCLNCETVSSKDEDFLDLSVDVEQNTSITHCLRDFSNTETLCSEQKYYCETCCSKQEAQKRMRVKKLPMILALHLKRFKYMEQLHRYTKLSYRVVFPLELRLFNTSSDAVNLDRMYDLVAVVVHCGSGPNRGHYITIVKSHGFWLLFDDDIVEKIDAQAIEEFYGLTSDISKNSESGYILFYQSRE
Chain of USP54 (Q70EL1 whole entry): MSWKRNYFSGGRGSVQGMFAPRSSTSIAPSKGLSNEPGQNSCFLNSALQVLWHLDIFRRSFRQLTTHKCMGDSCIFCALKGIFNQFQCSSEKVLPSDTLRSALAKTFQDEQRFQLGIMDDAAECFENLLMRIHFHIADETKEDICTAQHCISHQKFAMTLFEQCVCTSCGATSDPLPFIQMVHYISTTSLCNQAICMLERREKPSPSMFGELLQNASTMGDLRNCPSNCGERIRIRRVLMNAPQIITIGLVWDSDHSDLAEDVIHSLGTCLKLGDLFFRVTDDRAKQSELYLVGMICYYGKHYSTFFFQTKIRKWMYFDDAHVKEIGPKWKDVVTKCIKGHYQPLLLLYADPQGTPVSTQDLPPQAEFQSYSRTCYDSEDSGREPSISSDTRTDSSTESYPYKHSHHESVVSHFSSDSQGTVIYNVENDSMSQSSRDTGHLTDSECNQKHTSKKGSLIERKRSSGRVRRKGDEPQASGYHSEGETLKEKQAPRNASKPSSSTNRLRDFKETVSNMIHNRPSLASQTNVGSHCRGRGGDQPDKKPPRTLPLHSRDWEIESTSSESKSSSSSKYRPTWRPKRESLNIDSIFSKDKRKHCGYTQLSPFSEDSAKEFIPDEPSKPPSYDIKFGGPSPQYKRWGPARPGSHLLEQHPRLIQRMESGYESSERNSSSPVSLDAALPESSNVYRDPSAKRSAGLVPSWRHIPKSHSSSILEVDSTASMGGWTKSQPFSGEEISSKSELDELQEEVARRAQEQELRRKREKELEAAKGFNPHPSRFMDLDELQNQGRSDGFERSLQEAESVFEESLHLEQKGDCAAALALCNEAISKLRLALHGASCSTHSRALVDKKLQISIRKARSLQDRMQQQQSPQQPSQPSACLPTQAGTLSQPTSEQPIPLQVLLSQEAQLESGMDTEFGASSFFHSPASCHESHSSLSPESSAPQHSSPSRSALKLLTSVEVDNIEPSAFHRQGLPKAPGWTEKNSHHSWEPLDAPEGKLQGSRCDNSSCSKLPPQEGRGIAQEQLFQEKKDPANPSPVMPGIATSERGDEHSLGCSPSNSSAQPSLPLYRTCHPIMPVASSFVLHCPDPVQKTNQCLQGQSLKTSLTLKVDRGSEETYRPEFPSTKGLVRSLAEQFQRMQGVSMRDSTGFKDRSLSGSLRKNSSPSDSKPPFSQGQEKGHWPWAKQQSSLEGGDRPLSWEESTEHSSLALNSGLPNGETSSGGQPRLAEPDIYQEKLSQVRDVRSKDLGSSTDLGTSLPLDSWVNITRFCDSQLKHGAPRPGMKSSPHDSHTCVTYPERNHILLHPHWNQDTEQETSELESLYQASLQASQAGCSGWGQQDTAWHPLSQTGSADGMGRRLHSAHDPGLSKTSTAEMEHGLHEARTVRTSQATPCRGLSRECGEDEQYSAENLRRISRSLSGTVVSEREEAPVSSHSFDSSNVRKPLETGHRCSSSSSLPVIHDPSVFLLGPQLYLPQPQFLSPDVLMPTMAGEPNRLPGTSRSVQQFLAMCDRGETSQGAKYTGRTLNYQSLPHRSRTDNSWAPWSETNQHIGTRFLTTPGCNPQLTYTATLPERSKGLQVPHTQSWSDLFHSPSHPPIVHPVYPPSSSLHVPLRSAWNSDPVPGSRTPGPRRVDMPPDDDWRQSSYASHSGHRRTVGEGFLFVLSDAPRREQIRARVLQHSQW

CCN1C(=O)C2CN(C(=O)CCl)CCN2C1=O (stereo not drawn)
inactive: USP42 0.369 | USP46 -0.0317 | USP47 0.124 | USP48 -0.1 | USP5 0.0692 | USP54 -0.191 | USP7 -0.307 | USP8 0.0104
